# In paper PMC7862700, “An all-to-all approach to the identification of sequence-specific readers for epigenetic DNA modifications on cytosine”:
# Assays:
# Assay in all cases: DAPPL (digital affinity profiling via proximity ligation, sequencing); 10 mM Tris-HCl pH 7.5, 50 mM NaCl, 1 mM DTT, 4% glycerol, room temperature, 30 min; GST-TFs on glutathione beads, 16-mer random dsDNA library, 0.1% formaldehyde crosslink after washing; high values mean tight binding
# Conditions in all cases: protein: recombinant; tags: N-terminal GST; dsDNA, one strand shown
# ERF = target: T1, ERF (Homo sapiens, UniProt P50548 1-548)
# T1 sequence: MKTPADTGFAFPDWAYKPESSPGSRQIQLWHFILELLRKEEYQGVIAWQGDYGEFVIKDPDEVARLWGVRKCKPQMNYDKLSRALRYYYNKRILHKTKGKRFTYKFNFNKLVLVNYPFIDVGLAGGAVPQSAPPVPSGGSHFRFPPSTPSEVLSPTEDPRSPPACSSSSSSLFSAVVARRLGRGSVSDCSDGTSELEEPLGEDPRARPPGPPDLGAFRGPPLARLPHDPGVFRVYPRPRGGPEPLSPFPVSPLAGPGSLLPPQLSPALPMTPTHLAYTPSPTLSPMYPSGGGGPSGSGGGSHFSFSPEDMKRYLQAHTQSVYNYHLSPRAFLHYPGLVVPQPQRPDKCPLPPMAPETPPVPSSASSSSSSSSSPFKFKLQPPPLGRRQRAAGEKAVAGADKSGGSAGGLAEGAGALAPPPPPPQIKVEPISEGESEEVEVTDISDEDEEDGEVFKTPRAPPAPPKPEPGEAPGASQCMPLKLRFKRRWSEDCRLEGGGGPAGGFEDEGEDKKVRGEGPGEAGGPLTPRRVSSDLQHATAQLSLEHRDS
# Procedure, shortened: (§1)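 Sequencing on an Illumina NextSeq500 followed washing, crosslinking with 0.1% formaldehyde, proximity ligation (BsaI/T4 ligase, 1 h, 37 °C) and PCR amplification of pools that had been incubated for 30 min at room temperature with 200 nmole of a random double-stranded 16-mer DNA library in Tris/NaCl/DTT/glycerol buffer. Each pool held DNA-barcoded human transcription factors, expressed in yeast as GST fusions and captured on glutathione beads, plus a tag-only sample. Binding signal is a hexamer's read frequency for a factor divided by its frequency in the tag-only sample.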
# ETV3L = target: T2, ETV3L (Homo sapiens, UniProt Q6ZN32 1-361)
# T2 sequence: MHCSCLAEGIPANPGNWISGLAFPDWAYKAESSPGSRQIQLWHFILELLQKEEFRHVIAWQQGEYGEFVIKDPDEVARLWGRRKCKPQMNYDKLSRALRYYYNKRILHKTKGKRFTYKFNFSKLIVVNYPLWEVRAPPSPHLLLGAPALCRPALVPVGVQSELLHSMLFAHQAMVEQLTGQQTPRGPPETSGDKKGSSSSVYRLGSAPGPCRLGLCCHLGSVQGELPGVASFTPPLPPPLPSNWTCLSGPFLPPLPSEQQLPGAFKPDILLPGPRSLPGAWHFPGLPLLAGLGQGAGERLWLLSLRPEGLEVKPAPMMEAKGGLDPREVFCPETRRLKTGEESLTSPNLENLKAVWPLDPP
# Procedure, shortened: as §1
# ETS2 = target: T3, ETS2 (Homo sapiens, UniProt P15036 1-469)
# T3 sequence: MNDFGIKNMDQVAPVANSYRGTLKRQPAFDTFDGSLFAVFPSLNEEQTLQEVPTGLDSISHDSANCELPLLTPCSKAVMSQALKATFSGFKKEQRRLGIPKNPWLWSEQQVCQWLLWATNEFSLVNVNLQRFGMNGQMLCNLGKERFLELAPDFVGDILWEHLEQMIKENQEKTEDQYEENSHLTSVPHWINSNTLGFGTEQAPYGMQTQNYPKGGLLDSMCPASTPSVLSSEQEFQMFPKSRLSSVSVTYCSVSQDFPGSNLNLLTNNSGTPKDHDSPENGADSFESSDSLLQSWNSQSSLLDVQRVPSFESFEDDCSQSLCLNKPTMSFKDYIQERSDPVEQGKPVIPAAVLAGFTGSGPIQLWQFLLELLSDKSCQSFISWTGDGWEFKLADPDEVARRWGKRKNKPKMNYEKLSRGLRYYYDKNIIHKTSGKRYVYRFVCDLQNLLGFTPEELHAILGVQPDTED
# Procedure, shortened: as §1
# SPDEF = target: T4, SPDEF (Homo sapiens, UniProt O95238 1-335)
# T4 sequence: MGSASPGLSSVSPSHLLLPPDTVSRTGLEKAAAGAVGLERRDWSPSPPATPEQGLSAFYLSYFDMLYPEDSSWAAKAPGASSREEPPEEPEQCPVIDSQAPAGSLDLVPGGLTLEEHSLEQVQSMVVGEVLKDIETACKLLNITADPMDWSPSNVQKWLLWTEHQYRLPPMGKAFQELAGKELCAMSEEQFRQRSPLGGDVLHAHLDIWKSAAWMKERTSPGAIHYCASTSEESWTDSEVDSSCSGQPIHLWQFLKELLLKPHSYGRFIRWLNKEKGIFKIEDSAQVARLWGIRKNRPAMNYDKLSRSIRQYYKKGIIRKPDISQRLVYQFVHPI
# Procedure, shortened: as §1
# ETV7 = target: T5, ETV7 (Homo sapiens, UniProt Q9Y603 1-341)
# T5 sequence: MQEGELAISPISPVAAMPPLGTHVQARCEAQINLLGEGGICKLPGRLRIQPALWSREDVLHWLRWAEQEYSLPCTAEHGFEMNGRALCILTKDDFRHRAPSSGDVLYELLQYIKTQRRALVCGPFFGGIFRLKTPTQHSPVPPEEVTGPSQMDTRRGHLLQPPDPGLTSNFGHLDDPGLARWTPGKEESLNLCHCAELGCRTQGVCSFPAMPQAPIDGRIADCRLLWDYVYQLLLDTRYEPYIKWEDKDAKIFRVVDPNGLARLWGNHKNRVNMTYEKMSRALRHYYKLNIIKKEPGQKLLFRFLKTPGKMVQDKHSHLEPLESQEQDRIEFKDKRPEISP
# Procedure, shortened: as §1
# ELF5 = target: T6, ELF5 (Homo sapiens, UniProt Q9UKW6-2 1-255)
# T6 sequence: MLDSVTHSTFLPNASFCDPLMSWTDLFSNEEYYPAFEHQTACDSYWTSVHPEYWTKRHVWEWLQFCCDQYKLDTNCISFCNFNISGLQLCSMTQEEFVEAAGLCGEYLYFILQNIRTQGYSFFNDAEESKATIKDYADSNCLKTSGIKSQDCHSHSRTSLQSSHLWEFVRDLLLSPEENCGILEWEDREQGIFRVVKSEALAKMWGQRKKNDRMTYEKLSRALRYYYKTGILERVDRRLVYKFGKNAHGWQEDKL
# Procedure, shortened: as §1
# ETV3 = target: T7, ETV3 (Homo sapiens, UniProt P41162-2 1-143)
# T7 sequence: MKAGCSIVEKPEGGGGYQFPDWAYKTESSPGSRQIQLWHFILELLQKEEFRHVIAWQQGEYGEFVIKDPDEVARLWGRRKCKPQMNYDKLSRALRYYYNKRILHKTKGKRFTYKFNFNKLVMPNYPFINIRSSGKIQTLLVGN
# Procedure, shortened: as §1
# ETV6 = ETV6 (Homo sapiens, UniProt P41212 1-452)
# Chain of ETV6 (P41212 whole entry): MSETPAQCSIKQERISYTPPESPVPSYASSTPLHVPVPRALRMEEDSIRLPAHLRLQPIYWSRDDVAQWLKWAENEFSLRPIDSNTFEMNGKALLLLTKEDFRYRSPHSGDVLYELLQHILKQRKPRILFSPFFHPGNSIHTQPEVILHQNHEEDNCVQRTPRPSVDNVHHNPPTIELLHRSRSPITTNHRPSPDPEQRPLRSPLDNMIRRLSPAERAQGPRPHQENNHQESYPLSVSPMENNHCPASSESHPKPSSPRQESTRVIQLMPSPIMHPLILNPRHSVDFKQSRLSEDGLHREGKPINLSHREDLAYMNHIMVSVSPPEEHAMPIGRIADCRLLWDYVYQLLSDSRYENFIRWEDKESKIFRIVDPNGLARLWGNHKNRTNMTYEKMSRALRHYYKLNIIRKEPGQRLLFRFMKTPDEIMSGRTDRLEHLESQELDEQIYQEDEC
# Procedure, shortened: as §1
Sequence,binding signal (ERF),binding signal (ETV3L),binding signal (ETS2),binding signal (SPDEF),binding signal (ETV7),binding signal (ELF5),binding signal (ETV3),binding signal (ETV6)
CAGCTT,"1.28 fold enrichment (6-mer frequency, TF over GST control)","1.2 fold enrichment (6-mer frequency, TF over GST control)","1.21 fold enrichment (6-mer frequency, TF over GST control)","1.24 fold enrichment (6-mer frequency, TF over GST control)","1.15 fold enrichment (6-mer frequency, TF over GST control)","1.11 fold enrichment (6-mer frequency, TF over GST control)","1.21 fold enrichment (6-mer frequency, TF over GST control)","1.11 fold enrichment (6-mer frequency, TF over GST control)"
CGTCTA,"1.29 fold enrichment (6-mer frequency, TF over GST control)","1.4 fold enrichment (6-mer frequency, TF over GST control)","1.29 fold enrichment (6-mer frequency, TF over GST control)","1.26 fold enrichment (6-mer frequency, TF over GST control)","1.28 fold enrichment (6-mer frequency, TF over GST control)","1.17 fold enrichment (6-mer frequency, TF over GST control)","1.26 fold enrichment (6-mer frequency, TF over GST control)","1.26 fold enrichment (6-mer frequency, TF over GST control)"
TTTATT,"1.21 fold enrichment (6-mer frequency, TF over GST control)","1.44 fold enrichment (6-mer frequency, TF over GST control)","1.21 fold enrichment (6-mer frequency, TF over GST control)","1.2 fold enrichment (6-mer frequency, TF over GST control)","1.31 fold enrichment (6-mer frequency, TF over GST control)","1.24 fold enrichment (6-mer frequency, TF over GST control)","1.33 fold enrichment (6-mer frequency, TF over GST control)","1.28 fold enrichment (6-mer frequency, TF over GST control)"
CACACT,"1.22 fold enrichment (6-mer frequency, TF over GST control)","1.12 fold enrichment (6-mer frequency, TF over GST control)","1.14 fold enrichment (6-mer frequency, TF over GST control)","1.13 fold enrichment (6-mer frequency, TF over GST control)","1.14 fold enrichment (6-mer frequency, TF over GST control)","1.18 fold enrichment (6-mer frequency, TF over GST control)","1.18 fold enrichment (6-mer frequency, TF over GST control)","1.15 fold enrichment (6-mer frequency, TF over GST control)"
CCTCTC,"1.4 fold enrichment (6-mer frequency, TF over GST control)","1.41 fold enrichment (6-mer frequency, TF over GST control)","1.34 fold enrichment (6-mer frequency, TF over GST control)","1.39 fold enrichment (6-mer frequency, TF over GST control)","1.44 fold enrichment (6-mer frequency, TF over GST control)","1.41 fold enrichment (6-mer frequency, TF over GST control)","1.44 fold enrichment (6-mer frequency, TF over GST control)","1.5 fold enrichment (6-mer frequency, TF over GST control)"
AGTATC,"1.12 fold enrichment (6-mer frequency, TF over GST control)","1.09 fold enrichment (6-mer frequency, TF over GST control)","1.18 fold enrichment (6-mer frequency, TF over GST control)","1.14 fold enrichment (6-mer frequency, TF over GST control)","1.13 fold enrichment (6-mer frequency, TF over GST control)","1.23 fold enrichment (6-mer frequency, TF over GST control)","1.13 fold enrichment (6-mer frequency, TF over GST control)","1.19 fold enrichment (6-mer frequency, TF over GST control)"
GACATC,"1.22 fold enrichment (6-mer frequency, TF over GST control)","1.27 fold enrichment (6-mer frequency, TF over GST control)","1.31 fold enrichment (6-mer frequency, TF over GST control)","1.57 fold enrichment (6-mer frequency, TF over GST control)","1.31 fold enrichment (6-mer frequency, TF over GST control)","1.35 fold enrichment (6-mer frequency, TF over GST control)","1.33 fold enrichment (6-mer frequency, TF over GST control)","1.33 fold enrichment (6-mer frequency, TF over GST control)"
GCGACC,"1.13 fold enrichment (6-mer frequency, TF over GST control)","1.14 fold enrichment (6-mer frequency, TF over GST control)","1.19 fold enrichment (6-mer frequency, TF over GST control)","1.14 fold enrichment (6-mer frequency, TF over GST control)","1.06 fold enrichment (6-mer frequency, TF over GST control)","1.1 fold enrichment (6-mer frequency, TF over GST control)","1.1 fold enrichment (6-mer frequency, TF over GST control)","1.08 fold enrichment (6-mer frequency, TF over GST control)"
ATCGCT,"1.06 fold enrichment (6-mer frequency, TF over GST control)","1.05 fold enrichment (6-mer frequency, TF over GST control)","1.1 fold enrichment (6-mer frequency, TF over GST control)","1.04 fold enrichment (6-mer frequency, TF over GST control)","1.03 fold enrichment (6-mer frequency, TF over GST control)","1.05 fold enrichment (6-mer frequency, TF over GST control)","1.05 fold enrichment (6-mer frequency, TF over GST control)","1.04 fold enrichment (6-mer frequency, TF over GST control)"
GTACAC,"1.15 fold enrichment (6-mer frequency, TF over GST control)","1.16 fold enrichment (6-mer frequency, TF over GST control)","1.18 fold enrichment (6-mer frequency, TF over GST control)","1.2 fold enrichment (6-mer frequency, TF over GST control)","1.24 fold enrichment (6-mer frequency, TF over GST control)","1.2 fold enrichment (6-mer frequency, TF over GST control)","1.21 fold enrichment (6-mer frequency, TF over GST control)","1.29 fold enrichment (6-mer frequency, TF over GST control)"
CTGACG,"1.17 fold enrichment (6-mer frequency, TF over GST control)","1.03 fold enrichment (6-mer frequency, TF over GST control)","1.2 fold enrichment (6-mer frequency, TF over GST control)","1 fold enrichment (6-mer frequency, TF over GST control)","1.07 fold enrichment (6-mer frequency, TF over GST control)","1.09 fold enrichment (6-mer frequency, TF over GST control)","1.06 fold enrichment (6-mer frequency, TF over GST control)","1.16 fold enrichment (6-mer frequency, TF over GST control)"
AGTGTT,"1.13 fold enrichment (6-mer frequency, TF over GST control)","1.1 fold enrichment (6-mer frequency, TF over GST control)","1.1 fold enrichment (6-mer frequency, TF over GST control)","1.13 fold enrichment (6-mer frequency, TF over GST control)","1.14 fold enrichment (6-mer frequency, TF over GST control)","1.3 fold enrichment (6-mer frequency, TF over GST control)","1.08 fold enrichment (6-mer frequency, TF over GST control)","1.11 fold enrichment (6-mer frequency, TF over GST control)"
GGAAGT,"2.56 fold enrichment (6-mer frequency, TF over GST control)","2.86 fold enrichment (6-mer frequency, TF over GST control)","3.2 fold enrichment (6-mer frequency, TF over GST control)","2.97 fold enrichment (6-mer frequency, TF over GST control)","2.91 fold enrichment (6-mer frequency, TF over GST control)","3.88 fold enrichment (6-mer frequency, TF over GST control)","3.42 fold enrichment (6-mer frequency, TF over GST control)","3.88 fold enrichment (6-mer frequency, TF over GST control)"
GCTACC,"1.31 fold enrichment (6-mer frequency, TF over GST control)","1.15 fold enrichment (6-mer frequency, TF over GST control)","1.22 fold enrichment (6-mer frequency, TF over GST control)","1.22 fold enrichment (6-mer frequency, TF over GST control)","1.27 fold enrichment (6-mer frequency, TF over GST control)","1.24 fold enrichment (6-mer frequency, TF over GST control)","1.24 fold enrichment (6-mer frequency, TF over GST control)","1.16 fold enrichment (6-mer frequency, TF over GST control)"
GGGCTT,"1.19 fold enrichment (6-mer frequency, TF over GST control)","1.2 fold enrichment (6-mer frequency, TF over GST control)","1.22 fold enrichment (6-mer frequency, TF over GST control)","1.11 fold enrichment (6-mer frequency, TF over GST control)","1.28 fold enrichment (6-mer frequency, TF over GST control)","1.16 fold enrichment (6-mer frequency, TF over GST control)","1.19 fold enrichment (6-mer frequency, TF over GST control)","1.2 fold enrichment (6-mer frequency, TF over GST control)"
